Results filed as inconclusive are left out. Calls of active or inactive are those of the source. Calls follow the shape of the dose curve; as a rule, active = well fitted inhibition curve with a large enough effect; inconclusive = small, poorly fitted or top-dose-only effect; inactive = flat fitted curve, though single readings scatter.
The compounds below were run on CP305 (assay: qHTS profiling for inhibitors of Plasmodium falciparum proliferation (AID 504749; also: nearly all actives have a fitted effect of over 60% in size;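 as to activity, negative = inhibition: 0% = DMSO vehicle and full inhibition = artemisinin control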)). Details: P. falciparum in erythrocytes, SYBR Green DNA, 72 h; series mostly up to 28.7 µM; activity, negative = inhibition: at the top concentration.
Summary of the method: (§1)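 P. falciparum-infected erythrocytes (0.3% parasitemia, 2.5% hematocrit final) were exposed to compounds for 72 h at 37 C in 5% CO2, then lysed with SYBR Green buffer overnight at room temperature; parasite DNA fluorescence was normalized to artemisinin and DMSO controls.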
C#C[C@]1(O)CC[C@H]2[C@@H]3CCc4cc(OC)ccc4[C@H]3CC[C@@]21C was tested, and the “activity, negative = inhibition” value was 1.41% (inactive). With CCCCNC(=O)NS(=O)(=O)c1ccc(N)cc1 the “activity, negative = inhibition” value was -0.315% (inactive). In the case of Nc1ccc(C(=O)NCC(=O)O)cc1, the “activity, negative = inhibition” value is reported as 0.119% [at 12.8 µM] (inactive). For OC1C(O)C(O)C(O)C(O)C1O (stereo not given), the “activity, negative = inhibition” value was 3.4% (inactive). O=S(=O)(O)c1ccc(O)cc1 was tested, and the “activity, negative = inhibition” value was 0.533% (inactive). In the case of COc1cc(C(=O)NCc2ccc(OCCN(C)C)cc2)cc(OC)c1OC, the “activity, negative = inhibition” value is reported as -2.4% [at 12.8 µM] (inactive). In the case of COc1cc(C)nc(-n2nc(C)cc2OC)n1, the “activity, negative = inhibition” value is reported as -8.06% [at 12.8 µM] (inactive). For CC(=O)Oc1ccc(C)cc1, the “activity, negative = inhibition” value was -9.88% (inactive). For CC(=O)NC(=O)c1ccccc1O, the “activity, negative = inhibition” value was -4.96% (inactive). FC(F)(F)C(F)(F)C(F)(F)C(F)(F)C(F)(F)C(F)(F)C(F)(F)C(F)(F)Br was tested, and the “activity, negative = inhibition” value was 3.73% (inactive). With c1ccc(-c2nc[nH]c2-c2ccccc2)cc1 the “activity, negative = inhibition” value was -8.85% (inactive). In the case of CCNC(=O)NCc1cccc(Cl)c1, the “activity, negative = inhibition” value is reported as -6.42% (inactive). For O=C(O)Cc1csc(-c2ccc(Cl)cc2)n1, the “activity, negative = inhibition” value was -4.68% (inactive). In the case of Nc1nc(-c2ccccc2)c(Br)c(=O)[nH]1, the “activity, negative = inhibition” value is reported as -7.58% (inactive). For O=c1[nH]c(=O)n([C@H]2C[C@H](O)[C@@H](CO)O2)cc1F, the “activity, negative = inhibition” value was -5.07% (inactive). For CC(=O)Nc1ncc([N+](=O)[O-])s1, the “activity, negative = inhibition” value was -7.84% (inactive). For Cc1cccc(C)c1NC(=O)CN1CCCCCC1, the “activity, negative = inhibition” value was -13.6% (inactive). For CC[C@H](c1ccc(O)cc1)[C@@H](CC)c1ccc(O)cc1, the “activity, negative = inhibition” value was 0.656% [at 12.8 µM] (inactive). With Cc1c(-c2ccccc2)oc2c(C(=O)OCCN3CCCCC3)cccc2c1=O the “activity, negative = inhibition” value was 1.56% [at 12.8 µM] (inactive). For CCCCCCCCCCCCCCCCO, the “activity, negative = inhibition” value was -0.133% (inactive). With Oc1ccccc1C=NCc1ccccc1 the “activity, negative = inhibition” value was 1.43% (inactive). With CCN(CC)CCNC(=O)COc1ccc(OC)cc1 the “activity, negative = inhibition” value was -7.2% (inactive). In the case of COc1cc(N)c(Cl)cc1C(=O)NC1CCN(Cc2ccccc2)CC1, the “activity, negative = inhibition” value is reported as -16.4% [at 12.8 µM] (inactive). In the case of Cc1cc(NS(=O)(=O)c2ccc(N)cc2)nc(C)n1, the “activity, negative = inhibition” value is reported as 11.4% (inactive). In the case of CC(=O)OC[C@H]1O[C@@H](n2ncc(=O)[nH]c2=O)[C@H](OC(C)=O)[C@@H]1OC(C)=O, the “activity, negative = inhibition” value is reported as 5.26% (inactive). With CCOc1ccccc1OCCN[C@H](C)Cc1ccc(OC)c(S(N)(=O)=O)c1 the “activity, negative = inhibition” value was -5.98% (inactive). In the case of O=C(NCCc1c[nH]c2ccccc12)c1cccnc1, the “activity, negative = inhibition” value is reported as -1.27% (inactive). For Cc1ccccc1OCC(O)CO (stereo not given), the “activity, negative = inhibition” value was -1.81% (inactive). For Cc1cc(C)cc(OCC2CNC(=O)O2)c1 (stereo not given), the “activity, negative = inhibition” value was -3.96% (inactive). In the case of CCOc1cc(OCC)c(C(=O)CCC(=O)O)cc1OCC, the “activity, negative = inhibition” value is reported as -10.2% (inactive). With N#CCC(=O)NN the “activity, negative = inhibition” value was -10.8% (inactive). For O=C(O)C(Cc1cc(I)c(O)c(I)c1)c1ccccc1 (stereo not given), the “activity, negative = inhibition” value was -2.74% (inactive). For CCCCCCCC/C=C\CCCCCCCCN, the “activity, negative = inhibition” value was -2.97% (inactive). For CC1=C(C(=O)O)N2C(=O)[C@@H](NC(=O)[C@H](N)c3ccccc3)[C@H]2SC1, the “activity, negative = inhibition” value was 4.51% (inactive). For CCN(CC)CCNc1ccc(CO)c2sc3ccccc3c(=O)c12, the Potency was 3.79 µM (active). Cl/C(=C\n1cncn1)c1ccc(Cl)cc1Cl was tested, and the “activity, negative = inhibition” value was -2.34% (inactive). With CCCCCCCCCCCCCCCC(=O)O the “activity, negative = inhibition” value was -0.216% (inactive). In the case of CC(C)CCCC(C)N (stereo not given), the “activity, negative = inhibition” value is reported as 1.22% (inactive). In the case of CCOC(=O)c1ccc(N)cc1, the “activity, negative = inhibition” value is reported as -0.326% [at 12.8 µM] (inactive). With Cc1c[nH]c2ccccc12 the “activity, negative = inhibition” value was -0.164% (inactive).

These compounds were tested on CP315 in the same assay as above. Details: P. falciparum in erythrocytes, SYBR Green DNA, 72 h; series mostly up to 28.7 µM; activity, negative = inhibition: at the top concentration.
Summary of the method: as §1
In the case of C#C[C@]1(O)CC[C@H]2[C@@H]3CCc4cc(OC)ccc4[C@H]3CC[C@@]21C, the “activity, negative = inhibition” value is reported as -4.25% (inactive). In the case of CCCCNC(=O)NS(=O)(=O)c1ccc(N)cc1, the “activity, negative = inhibition” value is reported as 1.31% (inactive). For Nc1ccc(C(=O)NCC(=O)O)cc1, the “activity, negative = inhibition” value was 3.27% [at 12.8 µM] (inactive). In the case of OC1C(O)C(O)C(O)C(O)C1O (stereo not given), the “activity, negative = inhibition” value is reported as -0.967% (inactive). O=S(=O)(O)c1ccc(O)cc1 was tested, and the “activity, negative = inhibition” value was -0.769% (inactive). For COc1cc(C(=O)NCc2ccc(OCCN(C)C)cc2)cc(OC)c1OC, the “activity, negative = inhibition” value was 1.44% [at 12.8 µM] (inactive). COc1cc(C)nc(-n2nc(C)cc2OC)n1 was tested, and the “activity, negative = inhibition” value was -0.726% [at 12.8 µM] (inactive). In the case of CC(=O)Oc1ccc(C)cc1, the “activity, negative = inhibition” value is reported as -5.29% (inactive). For CC(=O)NC(=O)c1ccccc1O, the “activity, negative = inhibition” value was -2.89% (inactive). With FC(F)(F)C(F)(F)C(F)(F)C(F)(F)C(F)(F)C(F)(F)C(F)(F)C(F)(F)Br the “activity, negative = inhibition” value was 0.0587% (inactive). For c1ccc(-c2nc[nH]c2-c2ccccc2)cc1, the “activity, negative = inhibition” value was -8.42% (inactive). For CCNC(=O)NCc1cccc(Cl)c1, the “activity, negative = inhibition” value was -1.69% (inactive). With O=C(O)Cc1csc(-c2ccc(Cl)cc2)n1 the “activity, negative = inhibition” value was 0.0835% (inactive). With Nc1nc(-c2ccccc2)c(Br)c(=O)[nH]1 the “activity, negative = inhibition” value was 0.261% (inactive). With O=c1[nH]c(=O)n([C@H]2C[C@H](O)[C@@H](CO)O2)cc1F the “activity, negative = inhibition” value was 2.32% (inactive). CC(=O)Nc1ncc([N+](=O)[O-])s1 was tested, and the “activity, negative = inhibition” value was -8.88% (inactive). For Cc1cccc(C)c1NC(=O)CN1CCCCCC1, the “activity, negative = inhibition” value was 0.246% (inactive). In the case of CC[C@H](c1ccc(O)cc1)[C@@H](CC)c1ccc(O)cc1, the “activity, negative = inhibition” value is reported as -6.45% [at 12.8 µM] (inactive). With Cc1c(-c2ccccc2)oc2c(C(=O)OCCN3CCCCC3)cccc2c1=O the “activity, negative = inhibition” value was -0.101% [at 12.8 µM] (inactive). In the case of CCCCCCCCCCCCCCCCO, the “activity, negative = inhibition” value is reported as -0.44% (inactive). With Oc1ccccc1C=NCc1ccccc1 the “activity, negative = inhibition” value was -1.83% (inactive). For CCN(CC)CCNC(=O)COc1ccc(OC)cc1, the “activity, negative = inhibition” value was 2.28% (inactive). For COc1cc(N)c(Cl)cc1C(=O)NC1CCN(Cc2ccccc2)CC1, the “activity, negative = inhibition” value was -3.37% [at 12.8 µM] (inactive). With Cc1cc(NS(=O)(=O)c2ccc(N)cc2)nc(C)n1 the “activity, negative = inhibition” value was 0.642% (inactive). With CC(=O)OC[C@H]1O[C@@H](n2ncc(=O)[nH]c2=O)[C@H](OC(C)=O)[C@@H]1OC(C)=O the “activity, negative = inhibition” value was -6.43% (inactive). In the case of CCOc1ccccc1OCCN[C@H](C)Cc1ccc(OC)c(S(N)(=O)=O)c1, the “activity, negative = inhibition” value is reported as 0.51% (inactive). For O=C(NCCc1c[nH]c2ccccc12)c1cccnc1, the “activity, negative = inhibition” value was -9.21% (inactive). Cc1ccccc1OCC(O)CO (stereo not given) was tested, and the “activity, negative = inhibition” value was -1.85% (inactive). In the case of Cc1cc(C)cc(OCC2CNC(=O)O2)c1 (stereo not given), the “activity, negative = inhibition” value is reported as -0.0893% (inactive). CCOc1cc(OCC)c(C(=O)CCC(=O)O)cc1OCC was tested, and the “activity, negative = inhibition” value was -8.98% (inactive). N#CCC(=O)NN was tested, and the “activity, negative = inhibition” value was -15.6% (inactive). For O=C(O)C(Cc1cc(I)c(O)c(I)c1)c1ccccc1 (stereo not given), the “activity, negative = inhibition” value was 1.76% (inactive). In the case of CCCCCCCC/C=C\CCCCCCCCN, the “activity, negative = inhibition” value is reported as -0.805% (inactive). With CC1=C(C(=O)O)N2C(=O)[C@@H](NC(=O)[C@H](N)c3ccccc3)[C@H]2SC1 the “activity, negative = inhibition” value was -0.252% (inactive). For CCN(CC)CCNc1ccc(CO)c2sc3ccccc3c(=O)c12, the Potency was 6.01 µM (active). Cl/C(=C\n1cncn1)c1ccc(Cl)cc1Cl was tested, and the “activity, negative = inhibition” value was -6.62% (inactive). CCCCCCCCCCCCCCCC(=O)O was tested, and the “activity, negative = inhibition” value was -0.0118% (inactive). In the case of CC(C)CCCC(C)N (stereo not given), the “activity, negative = inhibition” value is reported as 1.74% (inactive). For CCOC(=O)c1ccc(N)cc1, the “activity, negative = inhibition” value was 1.11% [at 12.8 µM] (inactive). With Cc1c[nH]c2ccccc12 the “activity, negative = inhibition” value was 2.3% (inactive).

Source: PubChem BioAssay (NCATS)
Potency is read from the fitted curve at half-maximal effect.
